Experimental findings from article PMC12820563, “FoxP3 forms a head-to-head dimer in vivo and stabilizes its multimerization on adjacent microsatellites” are described below.

In all, about 16,000 sequences were measured (“rpm ratio (pull-down/input)”: median about 0.5, highest 2% from about 5.5 on). Many of the other results were omitted from the sample, so the highest values are more common in it than they were.

The test has as its target T1, MBP-FoxP3dN (Mus musculus, UniProt Q99JB6 188-423).
T1 sequence: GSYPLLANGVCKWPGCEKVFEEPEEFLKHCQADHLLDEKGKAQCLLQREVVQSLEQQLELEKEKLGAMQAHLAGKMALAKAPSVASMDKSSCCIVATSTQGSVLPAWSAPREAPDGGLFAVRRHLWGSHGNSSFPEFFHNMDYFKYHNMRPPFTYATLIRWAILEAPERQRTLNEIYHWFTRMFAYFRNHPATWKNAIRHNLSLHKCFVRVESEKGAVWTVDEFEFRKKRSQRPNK
In words: PD-seq (MBP pull-down with sequencing); 20 mM Tris-HCl pH 7.5, 100 mM NaCl, 1.5 mM MgCl2, 0.4 uM protein, 0.1 uM dsDNA library, 30 min, room temperature, amylose pull-down; high values mean tight binding. The note with it: protein: recombinant; tags: His6-MBP; chain copies: 2; dsDNA, one strand shown. The gist of the method:
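A fragment of mouse FoxP3 or FoxP1 without its N-terminus, carrying a His6-MBP tag and produced in E. coli, was combined at 0.4 µM with a 0.1 µM degenerate double-stranded DNA library filled in with Klenow. The mixture sat for 30 min at room temperature in Tris pH 7.5 buffer containing NaCl and MgCl2. Protein–DNA complexes were captured on amylose resin, washed three times, and the DNA was freed with proteinase K, barcoded by PCR and sequenced on Illumina. Binding is expressed as reads-per-million enrichment of pull-down over input, with replicates pooled.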
For the sequence “GATGATTGTTCTCCCAGCTGATGAATTGTTGTCCTCGAGTAAACAAATTTTCCTAATCTTTCTGTTCAAGCGCCATCTAC”, the binding signal is 5.63 RPM ratio (pull-down/input).

In the case of “GATGATTGTTCTCCCAGCTGATGAATTTGTCGGTTCGAGTAAACAAATTTTCCTAATCTTTCTGTTCAAGCGCCATCTAC”, the binding signal was 3.1 RPM ratio (pull-down/input).

“GATGATTGTTCTCCCAGCTGATGAATTAGTCGAGTCGAGTAAACAAATTTTCCTAATCTTTCTGTTCAAGCGCCATCTAC”: the binding signal was 0.367 RPM ratio (pull-down/input).

Consider “GATGATTGTTCTCCCAGCTGATGAATTGATTGTGTCGAGTAAACAAATTTTCCTAATCTTTCTGTTCAAGCGCCATCTAC”, for which the binding signal was 3.72 RPM ratio (pull-down/input).

Consider “GATGATTGTTCTCCCAGCTGATGAATTCTTAAACTCGAGTAAACAAATTTTCCTAATCTTTCTGTTCAAGCGCCATCTAC”, for which the binding signal is 0.267 RPM ratio (pull-down/input).

Regarding “GATGATTGTTCTCCCAGCTGATGAATTGTGTAATTCGAGTAAACAAATTTTCCTAATCTTTCTGTTCAAGCGCCATCTAC”, the binding signal was 3.19 RPM ratio (pull-down/input).

As to “GATGATTGTTCTCCCAGCTGATGAATTTTGCTACTCGAGTAAACAAATTTTCCTAATCTTTCTGTTCAAGCGCCATCTAC”, the binding signal is 2.59 RPM ratio (pull-down/input).

With “GATGATTGTTCTCCCAGCTGATGAATTTTATTGGTCGAGTAAACAAATTTTCCTAATCTTTCTGTTCAAGCGCCATCTAC”, the binding signal was 4.94 RPM ratio (pull-down/input).

Take “GATGATTGTTCTCCCAGCTGATGAATTCTCCGCATCGAGTAAACAAATTTTCCTAATCTTTCTGTTCAAGCGCCATCTAC”: the binding signal was 0.8 RPM ratio (pull-down/input).

With “GATGATTGTTCTCCCAGCTGATGAATTCGCCGCATCGAGTAAACAAATTTTCCTAATCTTTCTGTTCAAGCGCCATCTAC”, the binding signal was 0.966 RPM ratio (pull-down/input).

Turning to “GATGATTGTTCTCCCAGCTGATGAATTTCGGGCCTCGAGTAAACAAATTTTCCTAATCTTTCTGTTCAAGCGCCATCTAC”, the binding signal is 0.404 RPM ratio (pull-down/input).

On to “GATGATTGTTCTCCCAGCTGATGAATTGAAAACATCGAGTAAACAAATTTTCCTAATCTTTCTGTTCAAGCGCCATCTAC”, for which the binding signal was 1.27 RPM ratio (pull-down/input).

With “GATGATTGTTCTCCCAGCTGATGAATTCGCTGCATCGAGTAAACAAATTTTCCTAATCTTTCTGTTCAAGCGCCATCTAC”, the binding signal was 1.02 RPM ratio (pull-down/input).

In the case of “GATGATTGTTCTCCCAGCTGATGAATTCTATAGTTCGAGTAAACAAATTTTCCTAATCTTTCTGTTCAAGCGCCATCTAC”, the binding signal is 0.74 RPM ratio (pull-down/input).

Regarding “GATGATTGTTCTCCCAGCTGATGAATTCGTCAGGTCGAGTAAACAAATTTTCCTAATCTTTCTGTTCAAGCGCCATCTAC”, the binding signal was 0.551 RPM ratio (pull-down/input).

For “GATGATTGTTCTCCCAGCTGATGAATTCCGCCTTTCGAGTAAACAAATTTTCCTAATCTTTCTGTTCAAGCGCCATCTAC”, the binding signal is 5.55 RPM ratio (pull-down/input).

For the sequence “GATGATTGTTCTCCCAGCTGATGAATTGTTTCTTTCGAGTAAACAAATTTTCCTAATCTTTCTGTTCAAGCGCCATCTAC”, the binding signal was 1.93 RPM ratio (pull-down/input).

As to “GATGATTGTTCTCCCAGCTGATGAATTGCAACAATCGAGTAAACAAATTTTCCTAATCTTTCTGTTCAAGCGCCATCTAC”, the binding signal is 7.74 RPM ratio (pull-down/input).

“GATGATTGTTCTCCCAGCTGATGAATTAAAGAATTCGAGTAAACAAATTTTCCTAATCTTTCTGTTCAAGCGCCATCTAC”: the binding signal is 0.677 RPM ratio (pull-down/input).

On to “GATGATTGTTCTCCCAGCTGATGAATTTATGCAATCGAGTAAACAAATTTTCCTAATCTTTCTGTTCAAGCGCCATCTAC”, for which the binding signal was 4.25 RPM ratio (pull-down/input).

Regarding “GATGATTGTTCTCCCAGCTGATGAATTTGTGATGTCGAGTAAACAAATTTTCCTAATCTTTCTGTTCAAGCGCCATCTAC”, the binding signal is 5.62 RPM ratio (pull-down/input).

Turning to “GATGATTGTTCTCCCAGCTGATGAATTGTTGTTTTCGAGTAAACAAATTTTCCTAATCTTTCTGTTCAAGCGCCATCTAC”, the binding signal was 7.89 RPM ratio (pull-down/input).

Take “GATGATTGTTCTCCCAGCTGATGAATTAGCCACTTCGAGTAAACAAATTTTCCTAATCTTTCTGTTCAAGCGCCATCTAC”: the binding signal is 1.09 RPM ratio (pull-down/input).

For “GATGATTGTTCTCCCAGCTGATGAATTTTGCTTCTCGAGTAAACAAATTTTCCTAATCTTTCTGTTCAAGCGCCATCTAC”, the binding signal was 2.58 RPM ratio (pull-down/input).

In the case of “GATGATTGTTCTCCCAGCTGATGAATTCATTTGCTCGAGTAAACAAATTTTCCTAATCTTTCTGTTCAAGCGCCATCTAC”, the binding signal was 2.92 RPM ratio (pull-down/input).

Regarding “GATGATTGTTCTCCCAGCTGATGAATTGCTTGGGTCGAGTAAACAAATTTTCCTAATCTTTCTGTTCAAGCGCCATCTAC”, the binding signal is 0.775 RPM ratio (pull-down/input).

Regarding “GATGATTGTTCTCCCAGCTGATGAATTGGAGTACTCGAGTAAACAAATTTTCCTAATCTTTCTGTTCAAGCGCCATCTAC”, the binding signal is 0.523 RPM ratio (pull-down/input).

Turning to “GATGATTGTTCTCCCAGCTGATGAATTGAGCAGCTCGAGTAAACAAATTTTCCTAATCTTTCTGTTCAAGCGCCATCTAC”, the binding signal is 1.12 RPM ratio (pull-down/input).

In the case of “GATGATTGTTCTCCCAGCTGATGAATTCGGCACTTCGAGTAAACAAATTTTCCTAATCTTTCTGTTCAAGCGCCATCTAC”, the binding signal is 0.811 RPM ratio (pull-down/input).

Take “GATGATTGTTCTCCCAGCTGATGAATTTTATTTGTCGAGTAAACAAATTTTCCTAATCTTTCTGTTCAAGCGCCATCTAC”: the binding signal is 6.21 RPM ratio (pull-down/input).

Consider “GATGATTGTTCTCCCAGCTGATGAATTTATTGTTTCGAGTAAACAAATTTTCCTAATCTTTCTGTTCAAGCGCCATCTAC”, for which the binding signal is 6.4 RPM ratio (pull-down/input).

Take “GATGATTGTTCTCCCAGCTGATGAATTCTGTTTATCGAGTAAACAAATTTTCCTAATCTTTCTGTTCAAGCGCCATCTAC”: the binding signal was 7.92 RPM ratio (pull-down/input).

As to “GATGATTGTTCTCCCAGCTGATGAATTTGCGTATTCGAGTAAACAAATTTTCCTAATCTTTCTGTTCAAGCGCCATCTAC”, the binding signal is 4.16 RPM ratio (pull-down/input).

For the sequence “GATGATTGTTCTCCCAGCTGATGAATTATGCATTTCGAGTAAACAAATTTTCCTAATCTTTCTGTTCAAGCGCCATCTAC”, the binding signal was 7.25 RPM ratio (pull-down/input).

Consider “GATGATTGTTCTCCCAGCTGATGAATTGTTTACTTCGAGTAAACAAATTTTCCTAATCTTTCTGTTCAAGCGCCATCTAC”, for which the binding signal was 7.35 RPM ratio (pull-down/input).

As for “GATGATTGTTCTCCCAGCTGATGAATTAGGCATTTCGAGTAAACAAATTTTCCTAATCTTTCTGTTCAAGCGCCATCTAC”, the binding signal was 6.35 RPM ratio (pull-down/input).
